UDG counterscr: UDG inhibition counter-screen. actives 0.14% (n = 91,000). Potency, µM (titrated, usually from 115 µM), usual class: inhibitors. FRET deamination/UDG coupled assay, UDG read, 4 h; also: nearly all actives have a fitted effect of over 65% in size
AID inh: activation induced cytidine deaminase inhibition | actives 0.32% (n = 91,000) | Q9GZX7 | AID deamination FRET fluorescence, UDG-coupled, 4 h | AID 1347428 | Potency, µM (series often up to 115 µM), usual class: inhibitors; also: nearly all actives have a fitted effect of over 25% in size
Target sequence (Q9GZX7 whole entry, looked up): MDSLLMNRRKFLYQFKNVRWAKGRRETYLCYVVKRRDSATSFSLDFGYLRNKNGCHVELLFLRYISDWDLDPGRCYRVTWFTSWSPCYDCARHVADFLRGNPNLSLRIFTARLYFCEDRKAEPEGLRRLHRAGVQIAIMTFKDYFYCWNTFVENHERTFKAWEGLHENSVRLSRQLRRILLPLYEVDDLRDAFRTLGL
Numbers stand for hits; – = inactive; ? = inconclusive. A selection: hits, their analogues and other compounds. The true share with any hit is near 0.47%. Calls follow the shape of the dose curve; as a rule, active = well fitted curve in the direction sought with a large enough effect; inconclusive = small, poorly fitted or top-dose-only effect, or another doubt; inactive = no such curve, though single readings can be large; an effect the other way counts as inactive or inconclusive.

SMILES | UDG counterscr | AID inh
CCOc1ccc(Br)cc1C1C(C#N)=C(N)Oc2cc3c(cc21)OCO3 (stereo unspecified) | – | –
COc1cc(C)cc2oc(=O)c(CC(=O)O)c(C)c12 | – | –
Cc1ccc(S(=O)(=O)C(CNC(=O)COc2ccccc2)c2cccs2)cc1 (stereo unspecified) | – | 45µM
Clc1ccc2c(N/N=C/c3cccs3)ccnc2c1 | – | –
O=C(Cn1nc(Cc2cccnc2)c2ccccc2c1=O)N1CCN(c2ccc(F)cc2)CC1 | – | –
COc1ccc(NC(=O)Nc2cn(CC(C)C)c(=O)c3ccccc23)c(OC)c1 | – | –
CC(C)(C)OC(=O)N1CCC(c2c(C(=O)N3CCC(c4ccccc4)C3)cnn2-c2cccc(Cl)c2)CC1 (stereo unspecified) | ? | 40µM
Cc1ccc(CSC2=Nc3ccccc3C3=NC(CCC(=O)NCc4cccs4)C(=O)N23)c(C)c1 (stereo unspecified) | – | –
Cc1ccc(-c2nnc(Nc3ccc(Cl)c(Cl)c3)c3ccccc23)cc1S(=O)(=O)N(C)C | – | –
COc1ccc(CNC(C)C)c2ccccc12 | – | –
COc1cccc(/C=C(\C#N)c2nc3ccccc3c(=O)[nH]2)c1OC | – | –
Brc1cccc(/C=N/Nc2ccc3ccccc3c2)c1 | – | –
O=C(NCCc1ccccc1Cl)c1sc2ncccc2c1-n1cccc1 | – | 35µM
CCCCc1noc(CN2CCC(c3nc4cc(Cl)ccc4o3)CC2)n1 | – | –
O=C(CC1N=C2c3ccccc3N=C(SCc3ccccc3F)N2C1=O)NCCc1ccccc1 (stereo unspecified) | ? | 35µM
COc1ccccc1CN1CCC(CNC(=O)c2cnn(-c3ccc(Cl)cc3)c2C2CCN(C(=O)OC(C)(C)C)CC2)CC1 | ? | 45µM
Fc1ccc(C=Nc2cccc3c(N=Cc4ccc(F)cc4)cccc23)cc1 | ? | –
Cc1cccc(Cn2c(-c3ccccc3)nc3ccccc32)c1 | – | ?
Cc1ccc(C)c(N2N=C(C(=O)Nc3ccc(S(=O)(=O)N4CCCCC4)cc3)CCC2=O)c1 | – | –
Cc1ccc(NC(=O)Cc2nnc(SCC(=O)NC34CC5CC(CC(C5)C3)C4)n2C)cc1C | 89.1µM | –
CN(C)C(=O)c1ccc(NCC(=O)N2N=C(c3cc4ccccc4o3)CC2c2ccco2)cc1 (stereo unspecified) | – | –
Nc1nc2c(s1)C(c1cccc(OCc3cccc(F)c3)c1)CC(=O)N2 (stereo unspecified) | – | ?
COc1ccc(C(=O)NCC(c2cccnc2)N2CCc3ccccc32)cc1 (stereo unspecified) | – | 100µM
COc1ccccc1OCCSc1nc(-c2ccc(C(C)(C)C)cc2)nc2cc(=O)[nH]n12 | – | 79.4µM
CC1Cc2ccccc2N1S(=O)(=O)c1nnc(NC(=O)c2ccccc2)s1 (stereo unspecified) | – | –
SMILES | UDG counterscr | AID inh
C=CCc1ccccc1OCCSc1nc(-c2ccc(C(C)(C)C)cc2)nc2cc(=O)[nH]n12 | – | ?
CS(=O)Cc1cccc(C(=O)Nc2nc(-c3ccccn3)cs2)c1 (stereo unspecified) | – | –
O=c1[nH]c(SCc2ccc([N+](=O)[O-])cc2)nc2c1CCCC2 | ? | –
CCOc1ccc(NC(=O)CN(C)S(=O)(=O)c2ccc3c(c2)c(=O)n(C)c(=O)n3C)cc1 | – | 22µM
Clc1ccc(-c2cc3ccccn3c2)cc1 | – | –
CCC(C)(C)c1ccc(OCC(O)CNCc2ccccc2)c(C(C)(C)CC)c1 (stereo unspecified) | – | –
CC(C)Cn1c2c(c(=O)[nH]c1=O)C(c1ccc(F)cc1)C1=C(COC1=O)N2 (stereo unspecified) | – | –
COc1ccc(/C=C/c2ccc3cc(C)ccc3n2)cc1O | – | –
CNC(=S)N/N=C(/C)c1ccccn1 | – | –
O=C(O)c1cc(-n2c(/C=C\c3ccc(F)cc3)nc3ccccc3c2=O)ccc1Cl | 89µM | ?
Cc1ccc(CCNC(=O)c2sc3ncccc3c2-n2cccc2)cc1 | – | –
Cc1cc2c(C(C)C)c(O)c(O)c(C=O)c2c(O)c1-c1c(C)cc2c(C(C)C)c(O)c(O)c(C=O)c2c1O | – | 79µM
CC(C)CN(CC(C)C)CC(O)Cn1cc(/C=C/C(=O)c2ccccc2)c2ccccc21 (stereo unspecified) | – | ?
Nc1nnnn1NCc1ccc(-c2cccc(Cl)c2)o1 | – | –
O=C(/C=C/C=C/c1ccco1)c1ccc(N2CCOCC2)cc1 | – | –
Cc1cc(C)n(-c2nc3ccccc3nc2N2CCN(S(=O)(=O)c3ccc4ccccc4c3)CC2)n1 | 89µM | –
O=C(/C=C/c1ccc(-c2ccccc2Cl)o1)c1ccc(F)cc1 | – | –
CCOC(=O)c1cc(C)nc2c1c(=O)n(Cc1nc(-c3ccc(C(C)C)cc3)oc1C)c(=O)n2C | ? | –
COc1cccc(/C=C/c2nc(C#N)c(NCc3ccco3)o2)c1 | – | –
COc1ccccc1NC(=O)CSC1=Nc2ccccc2C2=NC(CC(=O)NCCc3ccccc3)C(=O)N12 (stereo unspecified) | – | –
Cc1ccc(CSC2=Nc3ccccc3C3=NC(CCC(=O)NCc4cccs4)C(=O)N23)cc1 (stereo unspecified) | – | 89µM
Cc1onc(-c2c(F)cccc2Cl)c1C(=O)Nc1sc(C)c(-c2ccccc2)c1C(N)=O | – | –
Cc1nc(-c2ccncc2)[nH]c(=O)c1CC(=O)N(C)C1CCCCC1 | – | 28.2µM
NC(=O)COc1cccc(C2CC(=O)Nc3nc(N4CCCCC4)sc32)c1 (stereo unspecified) | – | 28µM
CS(=O)(=O)N(Cc1csc(-c2cccs2)n1)C1CCN(C(=O)c2ccccc2F)CC1 | – | –
SMILES | UDG counterscr | AID inh
COc1cccc(C(=O)N(Cc2ccc(C)o2)C2CCS(=O)(=O)C2)c1 (stereo unspecified) | – | –
Cn1c(CC(=O)Nc2ccccc2)nnc1SCC(=O)NC12CC3CC(CC(C3)C1)C2 | – | –
Cc1cc(N(CCO)Cc2ccccc2)n2nc(-c3ccc(C(C)(C)C)cc3)nc2n1 | – | –
Cc1ccc(OCCCSc2nc(-c3ccc(C(C)(C)C)cc3)nc3cc(=O)[nH]n23)cc1C | ? | 44.7µM
CC1Cc2ccccc2N1S(=O)(=O)c1nnc(NC(=O)c2ccccc2Br)s1 (stereo unspecified) | – | 45µM
Nc1cc(S(=O)(=O)O)ccc1S(=O)(=O)O | – | –
Cc1ccc(Cl)cc1N1CCN(C(=O)c2cc3ccc4cccnc4c3[nH]2)CC1 | – | 22.4µM
COc1ccc2c(c1)c(C(C(=O)O)N1CCN(CCC#N)CC1)cn2CC(=O)O (stereo unspecified) | – | –
COc1cccc(CNc2nc(NCc3cccc(OC)c3)n(S(=O)(=O)c3ccc(C)cc3)n2)c1 | – | –
CC(=O)c1c(C)[nH]c(-c2csc(NC3CCCC3)n2)c1C | – | –
CCC(C)c1ccc(OCC(=O)Nc2cccc(-c3nc4ncccc4o3)c2)cc1 (stereo unspecified) | – | 31.6µM
CC(C)(C)c1ccc(CSc2nc3c(c(=O)[nH]2)CCCC3)cc1 | 79.4µM | –
COc1cc(C2CC(=O)Nc3nc(N4CCCCC4)sc32)ccc1OCC(N)=O (stereo unspecified) | – | 22µM
COc1ccc(C2CC(=O)Nc3ccsc32)cc1OCC(N)=O (stereo unspecified) | – | –
COc1ccc(OC)c(/C=C(\C#N)c2nc3ccccc3c(=O)[nH]2)c1 | – | 79.4µM
Cc1cc(C(=O)NC(C)c2ccc(F)cc2F)c2cnn(C(C)C)c2n1 (stereo unspecified) | – | –
CCn1c(SCC(=O)c2ccc(C#N)cc2)nnc1-c1ccccc1C | – | –
COC(=O)C1CCN(S(=O)(=O)c2cc3c4c(c2)CC(=O)N4CCC3)CC1 | – | –
O=C(C1CC1)N(Cc1ccc2c(c1)CN(S(=O)(=O)c1ccccc1F)CCO2)c1ccccc1 | – | ?
